PubChem BioAssay (Tox21)
Inconclusive results are not listed. Values without a mark were called inactive. The call rests on the fitted dose curve; in most records, active means well fitted activation curve with a large enough effect in the signal ratio in the repeat runs (not every such curve was filed as active); inconclusive means weak or mixed curves; inactive means flat fitted curve, though single readings scatter; the % refers to the signal ratio.
On the % scale 0 is the no-effect control and ±100 the full control effect.

Assay: qHTS assay to identify small molecule agonists of the TGF-beta/Smad signaling pathway (AID 1346859)
Conditions: SBE-bla HEK293T, TGF-beta/Smad beta-lactamase reporter, 5 h; series mostly up to 76.8 µM; activation: at the top concentration
Description: U.S. Tox21 Program National Center for Advancing Translational Sciences [NCATS] NIH Chemical Genomics Center [NCGC] U.S. Environmental Protection Agency [EPA] National Institutes of Environmental Health Sciences [NIEHS] National Toxicology Program [NTP] U.S. Food and Drug Administration [FDA] Tox21 Assay Overview: Transforming growth factor beta (TGF-beta) superfamily consists of a large number of structurally related dimeric proteins that act as hormones or local mediators in regulating a wide range of biological functions. This superfamily includes TGF-betas themselves, the bone morphogenetic proteins (BMPs) and the activins. These ligands induce oligomerization of serine/threonine receptor kinases and phosphorylate the cytoplasmic signaling molecules of Smad protein family. CellSensor SBE-bla HEK 293T cell line (Life Technologies, Carlsbad, CA), responsive to TGF-beta was used to screen Tox21 10K compound library for identification of agonists/antagonists of the Smad signaling pathway. This cell line contains a beta-lactamase reporter gene under control of the Smad binding element (SBE) stably integrated into HEK 293T cells.
Tox21 Assay Protocol Summary: SBE-bla HEK 293T cells were dispensed at 4,000/well in 6 uL of assay medium into black wall/clear-bottom 1536-well plates using a Multidrop Combi (ThermoFisher Scientific, Waltham, MA) dispenser. After the assay plates were incubated at 37 C and 5% CO2 for an overnight, 23 nL of compounds dissolved in DMSO, positive controls or DMSO only was transferred to the assay plate by a Pintool station (Kalypsys, San Diego, CA). The assay plates were incubated at 37 C and 5% CO2 for 5 hr. One uL of LiveBLAzer B/G FRET substrate (Life Technologies) was added using a Flying Reagent Dispenser (Aurora Discovery, San Diego, CA) and the plates were incubated at room temperature for 2 hr. Fluorescence intensity (405 nm excitation, 460 nm and 530 nm emissions) was measured using an Envision plate reader (PerkinElmer, Shelton, CT).
For `C/C=C/C=C/C=O`, the “activation” value was 5.14%. With `O=C(CCc1ccc(O)cc1)c1c(O)cc(O)cc1O` the “activation” value was 0.317%. In the case of `CC(C)(C)CC(=O)OCC(=O)[C@@]1(O)CC[C@H]2[C@@H]3CCC4=CC(=O)C=C[C@]4(C)[C@H]3[C@@H](O)C[C@@]21C`, the “activation” value is reported as 1.61% [at 35.3 µM]. For `O=C(OC(=O)c1ccccc1)c1ccccc1`, the “activation” value was 0.372%. In the case of `COC(=O)CCS`, the “activation” value is reported as 0.131%. In the case of `C1C[C@@H]2[C@H]3CC[C@H](C3)[C@@H]2C1`, the “activation” value is reported as -0.685%. In the case of `C=C(C)C(=O)OCCOCCOC(=O)C(=C)C`, the “activation” value is reported as -0.287%. For `CCCCOc1ccc(OCCCN2CCOCC2)cc1`, the “activation” value was -0.84% [at 35.3 µM]. With `CC1CC(OC(=O)C(O)c2ccccc2)CC(C)(C)N1C` (stereo not given) the “activation” value was -2.42% [at 35.3 µM]. In the case of `CC(=O)Oc1ccc([N+](=O)[O-])cc1CCl`, the “activation” value is reported as -0.555%. In the case of `COc1cc(N)c(Cl)cc1C(=O)NC1CCN(CCCOc2ccc(F)cc2)CC1OC` (stereo not given), the “activation” value is reported as -7.09% [at 35.3 µM]. With `CC(CN(C)C)C(C)(O)Cc1ccc(Cl)cc1` (stereo not given) the “activation” value was -0.783% [at 35.3 µM]. For `CCCCN(CCCC)C(C(N)=O)c1ccc(OC)cc1` (stereo not given), the “activation” value was 2.02% [at 35.3 µM]. In the case of `CC(C)Nc1cccnc1N1CCN(C(=O)c2cc3cc(NS(C)(=O)=O)ccc3[nH]2)CC1`, the “activation” value is reported as -2.98% [at 35.3 µM]. For `FC(F)(F)c1ccccc1Cl`, the “activation” value was -1.25%. In the case of `NNC(=O)CP(=O)(c1ccccc1)c1ccccc1`, the “activation” value is reported as -0.761% [at 35.3 µM]. For `c1ccc(C[n+]2cccc3ccccc32)cc1`, the “activation” value was -0.487%. With `O=c1[nH]c2ccc(Cl)cc2o1` the “activation” value was -1.54%. For `C=CC(=O)[O-].C=CC(=O)[O-].[Zn+2]`, the “activation” value was -1.35%. In the case of `Cc1cc2c(OCC(CNC(C)(C)C)OC(=O)c3ccccc3)cccc2[nH]1` (stereo not given), the “activation” value is reported as 6.3% [at 35.3 µM]. For `Oc1ccc(Cl)c2cccnc12`, the “activation” value was 7.25% [at 35.3 µM]. For `C=C1CCC2CC1C2(C)C` (stereo not given), the “activation” value was 2.08%. In the case of `CC(=O)OCC(=O)NCCCOc1cccc(CN2CCCCC2)c1`, the “activation” value is reported as 0.889% [at 35.3 µM]. With `C=CC(=O)OCC1CC2CC1C1CCC(COC(=O)C=C)C21` (stereo not given) the “activation” value was 7.18%. With `C/C=C\C/C=C/CCCCCCCCOC(C)=O` the “activation” value was -2.8%. For `Brc1cc(Br)c(Oc2cc(Br)c(Br)cc2Br)cc1Br`, the “activation” value was -0.972% [at 35.3 µM]. In the case of `CCCC(C(=O)OCCN(CC)CC)(c1ccccc1)c1ccccc1`, the “activation” value is reported as -3.96% [at 35.3 µM]. With `CC(C)c1nc(CN(C)C(=O)N[C@H](C(=O)N[C@@H](Cc2ccccc2)C[C@H](O)[C@H](Cc2ccccc2)NC(=O)OCc2cncs2)C(C)C)cs1` the “activation” value was -10.5% [at 35.3 µM]. For `O=C1NC(=O)c2cc([N+](=O)[O-])ccc21`, the “activation” value was -0.454%. For `CC(O)c1ccccc1` (stereo not given), the “activation” value was -0.25%. In the case of `CC(C)=CCC1C(=O)N(c2ccccc2)N(c2ccccc2)C1=O`, the “activation” value is reported as -5.93% [at 35.3 µM]. For `CCOC(C)=O`, the “activation” value was -2.04%. For `C=COCC(C)C`, the “activation” value was 0.272%. For `CCCCCCCC/C=C\CCCCCCCCCCCC(=O)O`, the “activation” value was 1.12%. With `CS(=O)(=O)c1ccc(-c2cn3ccccc3n2)cc1` the “activation” value was -0.374% [at 35.3 µM]. In the case of `N#CCc1ccc(Cl)cc1Cl`, the “activation” value is reported as -0.0449%. For `CCC1(CO)COCOC1`, the “activation” value was 0.918%. With `C=C(C)[C@@H]1CCC2=CCC[C@@H](C)[C@]2(C)C1` the “activation” value was 3.5%. In the case of `CC(=O)Nc1ccc(C)cc1C`, the “activation” value is reported as -0.445%. In the case of `CCCCCCC(C)(C)C(=O)O`, the “activation” value is reported as -0.223%.
